From PubChem BioAssay come the findings set out here.

Where “and” joins values, the source holds several entries; their conditions need not be identical. Equal values may be shown once. Calls of active or inactive are those of the source.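 The calls were made as follows, unless noted: active = compounds whose cell count with miR-34 switched on is under 0.7 times the count with it off; inactive = the rest.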

A short description of assay [1]: viability loss with induced miR-34 in A549 – imaging, A549 dox-inducible miR-34, nuclei and caspase counts, primary screen (AID 1347080). To be noted: A549 miR-34 inducible, Hoechst nuclei count, 48 h.
Assay [2] can be described thus: blockers of cellular phospholipid synthesis – cell-based, LOPAC library, screen 4, primary screen (AID 1347384; call rule not given here). To be noted: animal cells, phospholipid biosynthesis inhibition screen; at 10 µM.
Assay [3] can be described thus: chitosan synthesis blockers in C. neoformans – flow cytometry, Cibacron Brilliant Red staining (AID 1347148; call rule not given here;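 also: compound exposure lasted three days at 37 degrees C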). To be noted: Cryptococcus neoformans chitosan, stronger effect = lower value; at 10 µM unless noted. (In general: Flow cytometry measures light scatter and fluorescence of single cells or particles in a stream.)
Assay [4] can be described thus: MELAS cybrid and Rieske KO viability enhancers – cell-based, MELAS cybrids, Rieske KO mouse fibroblasts, CellTiter-Glo, primary screen (AID 1508586;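 active = mean z-score across replicates of 1.96 or higher in either the MELAS or the Rieske mutant cell line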;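 also: z relative to plate mean and SD of compound and empty wells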). To be noted: low glucose.
Setting [5] is: stronger effect = lower value, cell number ratio, induced over uninduced.
[6] abbreviates: measured here: relative caspase fold change +Dox/-Dox.
Where [7] appears, read: measured here: total cells with miR-34 induction, stronger effect = lower value.
[8] abbreviates: measured here: total cells without miR-34 induction.
Where [9] appears, read: MELAS cybrid survival, CellTiter-Glo 48 h, stronger effect = higher value.
The mark [10] stands for this setting: Rieske KO mouse fibroblast survival, CellTiter-Glo 72 h.

For the compound `Oc1cccc(O)c1`, the fold change in assay [1] (setting [5]) is 0.918 (inactive); in assay [1] (setting [6]), 2.54. In addition, the cell count in assay [1] (setting [7]) is 12000; in assay [1] (setting [8]) it was 13100.

Take `CN(C)CC[C@@H](c1ccc(Br)cc1)c1ccccn1`: the figures for the fold change in assay [1] (setting [5]) and in assay [1] (setting [6]) were 0.946 (inactive) and 1.72, respectively. Further, the cell count in assay [1] (setting [7]) was 9070; in assay [1] (setting [8]), 9580. Besides, the compound was classed as inactive in assay [2].

Take `NS(=O)(=O)c1cc2c(cc1Cl)NC(C1CC3C=CC1C3)NS2(=O)=O` (stereo not given): the fold change in assay [1] (setting [5]) was 0.998 (inactive) and 0.957 (inactive) and 0.847 (inactive); in assay [1] (setting [6]) it was 1.34 and 0.752 and 2.93. Also, the cell count is 9070 and 9210 and 11400 in assay [1] (setting [7]); 9090 and 9620 and 13400 in assay [1] (setting [8]). The call in assay [2] was inactive.

With `CCCc1c(OCCCCc2nn[nH]n2)ccc(C(C)=O)c1O`, the fold change was 0.952 (inactive) and 0.923 (inactive) and 1.01 (inactive) in assay [1] (setting [5]); 1 and 1.28 and 1.02 in assay [1] (setting [6]). Further, the cell count in assay [1] (setting [7]) was 9490 and 5900 and 5660; in assay [1] (setting [8]) it was 9970 and 6400 and 5590. Further, the fold fluorescence in assay [3] is 4.57 (inactive).

Regarding `Nc1ccc(S(=O)(=O)Nc2ccnn2-c2ccccc2)cc1`, the fold change was 0.969 (inactive) and 0.9 (inactive) in assay [1] (setting [5]); 1.76 and 1.07 in assay [1] (setting [6]). For the same compound, the cell count was 10100 and 7980 in assay [1] (setting [7]); 10500 and 8860 in assay [1] (setting [8]). The call in assay [2] was inactive. In addition, the z-score in assay [4] (setting [9]) is -0.791 (inactive); in assay [4] (setting [10]) it was -0.133.

On to `CCN(CC)C(C)CN1c2ccccc2Sc2ccccc21` (stereo not given), for which the fold change in assay [1] (setting [5]) was 1.11 (inactive) and 0.804 (inactive) and 0.894 (inactive); in assay [1] (setting [6]), 1.02 and 1.63 and 0.788. For the same compound, the cell count was 9230 and 7320 and 9620 in assay [1] (setting [7]); 8340 and 9100 and 10800 in assay [1] (setting [8]). Further, in assay [2], the call was inactive. In addition, the results for the z-score in assay [4] (setting [9]) and in assay [4] (setting [10]) were -0.553 (inactive) and -0.605, respectively.

On to `CN1CCCN=C1COC(=O)C(O)(c1ccccc1)C1CCCCC1` (stereo not given), for which the figures for the fold change in assay [1] (setting [5]) and in assay [1] (setting [6]) were 0.832 (inactive) and 3.67, respectively. For the same compound, the cell count in assay [1] (setting [7]) came out at 10300; in assay [1] (setting [8]), 12400.

Turning to `C[C@@H]1CN(CCCn2c3ccccc3c3ccccc32)C[C@H](C)N1`, the values for the fold change in assay [1] (setting [5]) and in assay [1] (setting [6]) were 0.959 (inactive) and 0.675, respectively. Besides, the figures for the cell count in assay [1] (setting [7]) and in assay [1] (setting [8]) were 8000 and 8340, respectively.

Regarding `CCCC(C(=O)OCCN(CC)CC)(c1ccccc1)c1ccccc1`, the fold change in assay [1] (setting [5]) was 0.769 (inactive) and 0.897 (inactive) and 0.979 (inactive); in assay [1] (setting [6]), 1.28 and 1.07 and 2.3. Moreover, the cell count was 4500 and 7370 and 10800 in assay [1] (setting [7]); 5860 and 8210 and 11000 in assay [1] (setting [8]). In addition, the outcome in assay [2] was inactive. Further, the z-score in assay [4] (setting [9]) was -2.4 (inactive); in assay [4] (setting [10]), 0.38.

For the compound `COC(=O)N/N=C/c1c[n+]([O-])c2ccccc2[n+]1[O-]`, the fold change in assay [1] (setting [5]) was 0.833 (inactive) and 0.91 (inactive); in assay [1] (setting [6]), 6.83 and 1.15. Besides, the cell count in assay [1] (setting [7]) is 10200 and 7650; in assay [1] (setting [8]), 12300 and 8400. The z-score is 0.937 (inactive) and 0.871 (inactive) in assay [4] (setting [9]); 0.153 and -0.0791 in assay [4] (setting [10]).

Take `O=c1ccc2ccccc2o1`: the fold change in assay [1] (setting [5]) was 0.91 (inactive) and 0.88 (inactive); in assay [1] (setting [6]), 0.575 and 1.07. Further, the cell count in assay [1] (setting [7]) was 7780 and 10900; in assay [1] (setting [8]) it was 8550 and 12300. Besides, the z-score was -0.266 (inactive) in assay [4] (setting [9]) and -0.22 in assay [4] (setting [10]).

Consider `CCn1cc(C(=O)O)c(=O)c2cc3c(cc21)OCO3`, for which the fold change in assay [1] (setting [5]) is 1.06 (inactive) and 0.943 (inactive) and 0.852 (inactive); in assay [1] (setting [6]), 0.823 and 1.43 and 2.84. Besides, the cell count in assay [1] (setting [7]) is 10300 and 9150 and 11200; in assay [1] (setting [8]), 9710 and 9700 and 13200. Also, the compound was called inactive in assay [2]. Besides, the z-score in assay [4] (setting [9]) is 0.663 (inactive); in assay [4] (setting [10]), 0.252.

Consider `Nc1c2c(nc3ccccc13)CCCC2O` (stereo not given), for which the fold change is 0.95 (inactive) and 0.845 (inactive) and 0.969 (inactive) in assay [1] (setting [5]); 0.943 and 1.26 and 0.952 in assay [1] (setting [6]). The cell count in assay [1] (setting [7]) was 9940 and 8540 and 10300; in assay [1] (setting [8]), 10500 and 10100 and 10600. The compound was classed as inactive in assay [2]. Also, the z-score in assay [4] (setting [9]) is 1.73 (inactive) and -0.394 (inactive); in assay [4] (setting [10]), 0.362 and -0.175.

Take `COc1cc2c3cc1Oc1cc(ccc1O)C[C@@H]1c4c(cc(OC)c(O)c4Oc4ccc(cc4)C[C@@H]3N(C)CC2)CC[N+]1(C)C`: the fold change is 0.869 (inactive) and 0.934 (inactive) in assay [1] (setting [5]); 2.84 and 1.19 in assay [1] (setting [6]). For the same compound, the cell count in assay [1] (setting [7]) is 11500 and 10000; in assay [1] (setting [8]), 13300 and 10700. The z-score in assay [4] (setting [9]) was -0.392 (inactive); in assay [4] (setting [10]) it was -0.225.

Take `CN(C)CCOC(=O)C(c1ccccc1)C1(O)CCCC1` (stereo not given): the fold change is 0.97 (inactive) and 0.896 (inactive) in assay [1] (setting [5]); 0.779 and 1.74 in assay [1] (setting [6]). Besides, the cell count in assay [1] (setting [7]) was 9700 and 10300; in assay [1] (setting [8]), 10000 and 11500. The values for the z-score in assay [4] (setting [9]) and in assay [4] (setting [10]) were 0.757 (inactive) and 0.693, respectively.

As for `COCc1c(C(C)C)nc(C(C)C)c(/C=C/[C@@H](O)C[C@@H](O)CC(=O)O)c1-c1ccc(F)cc1`, the results for the fold change in assay [1] (setting [5]) and in assay [1] (setting [6]) were 1.07 (inactive) and 1.46, respectively. Further, the cell count in assay [1] (setting [7]) was 1320; in assay [1] (setting [8]) it was 1240. Moreover, the results for the z-score in assay [4] (setting [9]) and in assay [4] (setting [10]) were -1.23 (inactive) and -0.402, respectively.

`CCN1CCC[C@H]1CNC(=O)c1cc(S(N)(=O)=O)ccc1OC`: the fold change was 1.01 (inactive) and 0.997 (inactive) and 0.936 (inactive) in assay [1] (setting [5]); 1.51 and 0.827 and 1.56 in assay [1] (setting [6]). Besides, the cell count was 10700 and 9240 and 9830 in assay [1] (setting [7]); 10600 and 9270 and 10500 in assay [1] (setting [8]). Also, the compound was classed as inactive in assay [2]. The z-score in assay [4] (setting [9]) was 0.469 (inactive); in assay [4] (setting [10]) it was 0.62.

`CC(=O)OC(C)C[N+](C)(C)C` (stereo not given): the fold change in assay [1] (setting [5]) is 0.996 (inactive) and 0.9 (inactive) and 0.916 (inactive); in assay [1] (setting [6]), 1.55 and 1.24 and 1.41. Also, the cell count is 9370 and 9670 and 11300 in assay [1] (setting [7]); 9400 and 10700 and 12300 in assay [1] (setting [8]). Also, the outcome in assay [2] was inactive. Further, the z-score in assay [4] (setting [9]) was -0.509 (inactive); in assay [4] (setting [10]), 0.138.

For `C=CC(N)CCC(=O)O` (stereo not given), the fold change is 0.942 (inactive) and 0.866 (inactive) and 0.941 (inactive) in assay [1] (setting [5]); 1.9 and 1.11 and 2.08 in assay [1] (setting [6]). In addition, the cell count in assay [1] (setting [7]) is 9530 and 8830 and 11000; in assay [1] (setting [8]), 10100 and 10200 and 11700. Moreover, the call in assay [2] was inactive. The z-score in assay [4] (setting [9]) is -0.0921 (inactive); in assay [4] (setting [10]), 0.0881.

Regarding `CC(C(=O)O)c1ccc2c(c1)[nH]c1ccc(Cl)cc12` (stereo not given), the fold change in assay [1] (setting [5]) was 0.887 (inactive) and 0.921 (inactive); in assay [1] (setting [6]), 0.75 and 3.71. For the same compound, the cell count is 8310 and 12000 in assay [1] (setting [7]); 9370 and 13100 in assay [1] (setting [8]). Also, the z-score is -0.267 (inactive) and -0.0777 (inactive) in assay [4] (setting [9]); -0.169 and 0.447 in assay [4] (setting [10]).

For the compound `COc1ccc(C(=O)NCc2ccc(OCCN(C)C)cc2)cc1OC`, the fold change in assay [1] (setting [5]) is 0.832 (inactive) and 1.01 (inactive) and 0.841 (inactive); in assay [1] (setting [6]), 0.68 and 1.38 and 1.73. Besides, the cell count is 8010 and 10500 and 9070 in assay [1] (setting [7]); 9630 and 10400 and 10800 in assay [1] (setting [8]). Moreover, the z-score in assay [4] (setting [9]) is 0.424 (inactive) and 1.16 (inactive); in assay [4] (setting [10]), -0.0117 and -0.161.
